Laboratory results published in PubChem BioAssay AID1159580 (chemical genetic matrix, 2015).
The whole screen tested about 5,500 compounds, of which about 2,000 (36%) were called active. Another 18% or so got no clear call; they are omitted. Cut-off read from the data, not from the text of the source: active = normalized growth mostly below about 0.91 (no sharp cut-off); inconclusive = no clear call, values can overlap the other calls; inactive = mostly above about 0.92. The list shows a part of the results.

Experiment: chemical genetic growth profiling, strain panel (AID 1159580);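 note: tested at 20 µM; growth read once vehicle control cultures reached saturation at 30 °C; 1 = growth at the plate median or of vehicle wells; lower values mean less growth of the strain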
Settings: S. cerevisiae deletion strains, growth OD

Measured: normalized growth

NC(=O)c1cccnc1
inactive: locus YAL021C, strain ccr4, active compounds read low 0.969 | locus YAL026C, strain drs2, active compounds read low 0.979 | locus YAL030W, strain snc1, active compounds read low 0.958 | locus YBL061C, strain skt5, active compounds read low 0.971 | locus YBR009C, strain hhf1, active compounds read low 0.974 | locus YBR023C, strain chs3, active compounds read low 0.98 | locus YBR171W, strain sec66, active compounds read low 0.968 | locus YBR231C, strain swc5, active compounds read low 0.995 | locus YBR279W, strain paf1, active compounds read low 0.991 | locus YCL011C, strain gbp2, active compounds read low 0.979 | locus YCL016C, strain dcc1, active compounds read low 0.978 | locus YCL061C, strain MRC1, active compounds read low 0.986 | locus YCL069W, strain vba3, active compounds read low 0.986 | locus YCR088W, strain abp1, active compounds read low 0.97 | locus YDL005C, strain med2, active compounds read low 0.966 | locus YDL040C, strain nat1, active compounds read low 0.992 | locus YDR001C, strain nth1, active compounds read low 0.972 | locus YDR069C, strain doa4, active compounds read low 0.972 | locus YDR137W, strain rgp1, active compounds read low 0.994 | locus YDR159W, strain sac3, active compounds read low 0.97 | locus YDR195W, strain ref2 0.996 | locus YDR297W, strain sur2, active compounds read low 0.975 | locus YDR334W, strain swr1, active compounds read low 0.928 | locus YDR335W, strain msn5, active compounds read low 0.975 | locus YDR392W, strain spt3, active compounds read low 0.985 | locus YEL003W, strain gim4, active compounds read low 0.975 | locus YEL037C, strain rad23, active compounds read low 0.987 | locus YEL061C, strain CIN8 (second series), active compounds read low 0.983 | locus YER015W, strain faa2, active compounds read low 0.992 | locus YER016W, strain bim1, active compounds read low 0.981 | locus YER111C, strain swi4, active compounds read low 0.985 | locus YER155C, strain BEM2 (second series), active compounds read low 0.98 | locus YFR010W, strain ubp6, active compounds read low 0.971 | locus YGL167C, strain pmr1, active compounds read low 0.984 | locus YGL173C, strain kem1, active compounds read low 0.957 | locus YGL227W, strain vid30, active compounds read low 0.959 | locus YGL240W, strain doc1, active compounds read low 0.963 | locus YGL253W, strain hxk2, active compounds read low 0.998 | locus YHR013C, strain ard1, active compounds read low 0.972 | locus YHR027C, strain rpn1, active compounds read low 0.959 | locus YHR030C, strain SLT2, active compounds read low 0.971 | locus YHR079C, strain IRE1, active compounds read low 0.961 | locus YHR142W, strain chs7, active compounds read low 0.976 | locus YJL092W, strain hpr5, active compounds read low 0.982 | locus YJL095W, strain BCK1 (second series), active compounds read low 0.979 | locus YJL095W, strain BCK1, active compounds read low 0.974 | locus YJL115W, strain asf1, active compounds read low 0.96 | locus YJL129C, strain trk1, active compounds read low 0.996 | locus YJL154C, strain vps35, active compounds read low 0.964 | locus YJL164C, strain tpk1, active compounds read low 0.992 | locus YJL166W, strain qcr8, active compounds read low 0.978 | locus YJL187C, strain SWE1, active compounds read low 0.982 | locus YJR066W, strain TOR1, active compounds read low 0.928 | locus YKL160W, strain elf1, active compounds read low 0.991 | locus YKR026C, strain gcn3, active compounds read low 0.976 | locus YKR091W, strain srl3, active compounds read low 0.986 | locus YLL001W, strain dnm1, active compounds read low 0.991 | locus YLL026W, active compounds read low 0.951 | locus YLL041C, strain sdh2, active compounds read low 0.982 | locus YLR027C, strain aat2, active compounds read low 0.948 | locus YLR113W, strain HOG1, active compounds read low 0.973 | locus YLR221C, strain rsa3, active compounds read low 0.974 | locus YLR258W, strain gsy2, active compounds read low 0.984 | locus YLR262C, strain YPT6 (second series), active compounds read low 0.965 | locus YLR320W, strain mms22, active compounds read low 1 | locus YLR342W, strain FKS1, active compounds read low 0.983 | locus YLR357W, strain rsc2, active compounds read low 0.979 | locus YLR370C, strain arc18, active compounds read low 0.986 | locus YLR384C, strain iki3, active compounds read low 0.987 | locus YML120C, strain ndi1, active compounds read low 0.982 | locus YMR058W, strain fet3, active compounds read low 0.979 | locus YMR125W, strain sto1, active compounds read low 0.963 | locus YMR129W, active compounds read low 0.99 | locus YMR205C, strain PFK2, active compounds read low 0.962 | locus YMR231W, strain pep5, active compounds read low 0.978 | locus YNL071W, strain lat1, active compounds read low 0.975 | locus YNL183C, strain NPR1, active compounds read low 0.949 | locus YNL209W, strain ssb2, active compounds read low 0.979 | locus YNL248C, strain rpa49, active compounds read low 0.973 | locus YNL322C, strain KRE1 (second series), active compounds read low 0.98 | locus YNR049C, strain mso1, active compounds read low 0.966 | locus YOR001W, strain rrp6, active compounds read low 0.983 | locus YOR070C, strain gyp1, active compounds read low 0.983 | locus YOR080W, strain dia2, active compounds read low 0.978 | locus YOR083W, strain WHI5, active compounds read low 0.986 | locus YOR106W, strain vam3, active compounds read low 0.986 | locus YOR231W, strain MKK1, active compounds read low 0.975 | locus YOR265W, strain rbl2, active compounds read low 0.983 | locus YOR270C, strain vph1, active compounds read low 0.978 | locus YOR290C, strain snf2, active compounds read low 0.996 | locus YPL051W, strain arl3, active compounds read low 0.999 | locus YPL078C, strain atp4, active compounds read low 0.98 | locus YPL106C, strain sse1, active compounds read low 0.927 | locus YPL240C, strain hsp82, active compounds read low 0.978 | locus YPL256C, strain CLN2, active compounds read low 0.992
